These results are taken from PubChem BioAssay (NCI).

Several values for one entry are separate records, joined by “and”; a condition that tells them apart may be missing. Equal values may be shown once. This is part of a sample that, as a whole, favours compounds with a hit. Of some 83,000 tested, about 20% had one in any assay.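 A percent growth of 40 corresponds to 60% growth inhibition; 0 means no net growth; -100 means all cells died. Active threshold: below 10.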 A number with no mark means an inactive call. Activity calls are given as the source filed them.

Test systems include DU-145 prostate; K-562 leukemia; MALME-3M melanoma; MDA-MB-231 breast; RXF 393 renal; SF-268 CNS; SF-295 CNS; SF-539 CNS; UACC-257 melanoma; M14 melanoma.
Holding throughout (assay): NCI-60 one-dose screen, 48 h (100 = growth as untreated, 0 = no growth, -100 = all killed)
Details in all cases: 10 µM unless noted

Turning to `Cc1ccc(S(=O)(=O)Nc2cc(Sc3ccccc3)c(O)c3ccccc23)cc1`, the growth in the test on DU-145 prostate is 84.3%; in the test with K-562 leukemia it was 41.1%; in the test with MALME-3M melanoma, 77.7%; in the test on MDA-MB-231 breast, -1.57% (active); in the test with RXF 393 renal, 105%; in the test on SF-268 CNS, 65.8%. Also, the growth was 96.8% with SF-295 CNS, 92.9% in the test on SF-539 CNS, 62.8% in the test with UACC-257 melanoma and 107% in the test with M14 melanoma.
Regarding `CCN1CCN(CC(=O)Nc2nc3ccc(NCc4ccc(C)cc4)cc3s2)CC1`, the growth in the test on DU-145 prostate is 84.3%; in the test on K-562 leukemia it was -0.543% (active); with MALME-3M melanoma, -41.5% (active); in the test on MDA-MB-231 breast it was 59.1%; in the test on RXF 393 renal, 56.1%; with SF-268 CNS, 73.5%. Besides, the growth was 88.2% in the test with SF-295 CNS, 22.2% with SF-539 CNS, 34% in the test with UACC-257 melanoma and -44% (active) in the test on M14 melanoma.
For the compound `CN1CCCc2cc(/C=C3\SC(=S)N(C(Cc4ccc(O)cc4)C(=O)O)C3=O)ccc21` (stereo not given), the growth is 104% in the test with DU-145 prostate; 91.3% in the test on K-562 leukemia; 88.9% in the test on MALME-3M melanoma; 96.1% in the test on MDA-MB-231 breast; 99.4% in the test on RXF 393 renal; 97.2% in the test on SF-268 CNS. Moreover, the growth in the test with SF-295 CNS was 98.2%; in the test on SF-539 CNS, 102%; with UACC-257 melanoma it was 99.6%; with M14 melanoma, 101%.
For the compound `O=C(Nc1ccc(F)cc1)c1cc2cc(Nc3nc(-c4ccccc4)nc4ccccc34)ccc2oc1=O`, the growth in the test with DU-145 prostate is 108%; in the test on K-562 leukemia, 102%; in the test on MALME-3M melanoma it was 103%; with MDA-MB-231 breast, 90.6%; with RXF 393 renal it was 115%; in the test on SF-268 CNS it was 97.3%. Also, the growth in the test with SF-295 CNS is 108%; in the test on SF-539 CNS, 108%; in the test on UACC-257 melanoma, 96.6%; in the test on M14 melanoma it was 102%.
Regarding `COC(=O)c1nc(-c2ccc(C)cc2)oc1S(=O)(=O)c1ccc(Cl)cc1`, the growth was 113% with DU-145 prostate; 9.37% (active) in the test with K-562 leukemia; 31% in the test with MALME-3M melanoma; 87% with MDA-MB-231 breast; 120% with RXF 393 renal; 97.1% in the test with SF-268 CNS. Also, the growth is 108% in the test on SF-295 CNS, 96.6% with SF-539 CNS, 100% with UACC-257 melanoma and 79.7% in the test on M14 melanoma.
In the case of `COC(=O)/C=C1/SC(N2N=C(c3cccs3)CC2c2ccc(F)cc2)=NC1=O` (stereo not given), the growth is 31% with DU-145 prostate; 5.16% (active) in the test with K-562 leukemia; 79.7% in the test on MALME-3M melanoma; 35% with MDA-MB-231 breast; 48.7% with RXF 393 renal; 32.4% in the test on SF-268 CNS. The growth in the test on SF-295 CNS was 91.4%; in the test with SF-539 CNS, 91.6%; in the test with UACC-257 melanoma, 84.4%; with M14 melanoma, 50.8%.
Turning to `CN(C)CC1(C)Cc2ccsc2C1O` (stereo not given), the growth was 116% and 97.1% in the test on DU-145 prostate; 104% and 92.8% in the test with K-562 leukemia; 98.8% in the test on MALME-3M melanoma; 113% and 111% in the test with MDA-MB-231 breast; 108% and 109% with RXF 393 renal; 113% and 102% in the test with SF-268 CNS. Besides, the growth in the test on SF-295 CNS was 121% and 115%; with SF-539 CNS, 93.4% and 105%; in the test on UACC-257 melanoma, 108% and 110%; in the test with M14 melanoma, 111% and 108%.
In the case of `CN1C(=O)N(C)C2(c3ccccc3)N(CC(=O)Nc3ccccc3O)C(=O)NC12c1ccccc1` (stereo not given), the growth is 110% with DU-145 prostate; 101% in the test on K-562 leukemia; 107% with MALME-3M melanoma; 101% with MDA-MB-231 breast; 113% in the test with RXF 393 renal; 96.5% with SF-268 CNS. The growth in the test with SF-295 CNS was 101%; in the test on SF-539 CNS it was 96.4%; in the test on UACC-257 melanoma it was 125%; in the test on M14 melanoma it was 105%.
As for `Cc1cc(N2CCN(CC(=O)Nc3ccc4c(ccn4Cc4ccccc4)c3)CC2)nc(N2CCCCCC2)n1`, the growth is 71.5% in the test on DU-145 prostate; 14.8% with K-562 leukemia; 18.2% with MALME-3M melanoma; 28.2% in the test with MDA-MB-231 breast; 28.7% with RXF 393 renal; 72.9% in the test on SF-268 CNS. Moreover, the growth in the test on SF-295 CNS is 44.4%; with SF-539 CNS, 69.4%; in the test on UACC-257 melanoma, 42.8%; in the test with M14 melanoma it was -7.84% (active).
For the compound `Cc1nc2sc(C(=O)Nc3cccc4ccccc34)c(N)c2cc1C(=O)/C=C/c1ccccc1`, the growth in the test with DU-145 prostate was -3.16% (active); with K-562 leukemia, 12%; with MALME-3M melanoma it was 34%; with MDA-MB-231 breast, -16.2% (active); in the test with RXF 393 renal, -87.2% (active); in the test with SF-268 CNS, 9.83% (active). Besides, the growth with SF-295 CNS is -30.7% (active); in the test on SF-539 CNS, -20.1% (active); with UACC-257 melanoma it was 68.9%; with M14 melanoma it was -15.3% (active).
For `CCOC(=O)C1=C(C)NC(=O)NC1c1c(Cl)n(-c2ccccc2)c2ccccc12` (stereo not given), the growth in the test on DU-145 prostate is 85.7%; with K-562 leukemia, 43.4%; in the test on MALME-3M melanoma, 86.2%; with MDA-MB-231 breast it was 81.5%; in the test with RXF 393 renal it was 55.6%; with SF-268 CNS it was 86.7%. Moreover, the growth in the test on SF-295 CNS was 85.5%; in the test on SF-539 CNS, 87.9%; in the test with UACC-257 melanoma, 88.3%; in the test with M14 melanoma, 86.5%.
As for `CCN1C(=S)N(CC)C2C1NC(=S)N2/N=C/C=C/c1ccccc1` (stereo not given), the growth in the test on DU-145 prostate is 30.6%; in the test with K-562 leukemia, 15.5%; in the test with MALME-3M melanoma, 28%; with MDA-MB-231 breast it was 52.7%; in the test on RXF 393 renal, 2.31% (active); in the test on SF-268 CNS, 55.6%. The growth in the test with SF-295 CNS was 19.6%; with SF-539 CNS, 11.4%; in the test on UACC-257 melanoma, 41.7%; in the test on M14 melanoma, 24.8%.
